The results in this text go back to PubChem BioAssay (EPA / NIEHS).

Active and inactive are the calls of the source. How the source made its calls, unless noted: active means hit-call score of the fitted dose curve at least 0.9, where 1 is the maximum; inactive means score below 0.9.

System in the first assay: not listed separately
In words: CCTE_Shafer_MEA_dev_inter_network_spike_interval_mean: CCTE's Neural Network Formation Assay for Mean Inter-network Spike Interval, Shafer Lab (AID 2284047).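 On AC50: potency for a decrease in mean inter-network spike interval below DMSO.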 The procedure, abridged:
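Primary rat cortical neurons on PEI-coated 48-well MEAs (16 electrodes/well) were exposed from plating day 0 to DIV 12, with dosing renewed at DIV 5 and 9. Recordings at DIV 5, 7, 9, 12 were collapsed by trapezoidal AUC, loss-of-signal fit vs DMSO.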
For the compound `O=C1CCC(N2C(=O)c3ccccc3C2=O)C(=O)N1` (stereo not drawn), the result was inactive.
As to `CCC(C)(C)C(=O)O[C@H]1C[C@@H](C)C=C2C=C[C@H](C)[C@H](CC[C@@H]3C[C@@H](O)CC(=O)O3)[C@H]21`, the AC50 (in general, the midpoint of the concentration-response curve, whichever way the signal moves) is 0.506 µM (active).
As to `NC(=O)NO`, the result was inactive.
The same measure, in the same setting: the entry for `COc1ccc(-n2nc(C(F)F)cc2-c2ccc(S(C)=O)cc2)cc1` (stereo not drawn) is “inactive”; for `CNCc1ccc(NC(=O)c2c[nH]c3c2C(=O)CCC3)cc1` it is “inactive”.
As to `Nc1nc2ncc(CNc3ccc(C(=O)N[C@@H](CCC(=O)O)C(=O)O)cc3)nc2c(=O)[nH]1`, the outcome was inactive.
The same measure, in the same setting: the entry for `CC[C@H]1OC(=O)[C@H](C)[C@@H](O[C@H]2C[C@@](C)(OC)[C@@H](O)[C@H](C)O2)[C@H](C)[C@@H](O[C@@H]2O[C@H](C)C[C@H](N(C)C)[C@H]2O)[C@](C)(O)C[C@@H](C)C(=O)[C@H](C)[C@@H](O)[C@]1(C)O` is “inactive”.
Regarding `CC[C@H](C)C(=O)O[C@H]1C[C@@H](C)C=C2C=C[C@H](C)[C@H](CC[C@@H]3C[C@@H](O)CC(=O)O3)[C@H]21`, the AC50 was 1.98 µM (active).
`O=P(OC(CCl)CCl)(OC(CCl)CCl)OC(CCl)CCl`: the compound was classed as inactive.
Still for that read-out and setting: the entry for `Cn1c(=O)c2c(ncn2C)n(C)c1=O` is “inactive”.

System in another assay: not listed separately
In words: CCTE_Shafer_MEA_dev_network_spike_peak: CCTE's Neural Network Formation Assay for Mean Number of Electrodes in Network Spike, Shafer Lab (AID 2284049).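 On AC50: fitted for loss of signal meaning fewer electrodes in network spikes than DMSO.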 Put shortly: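 Continuous 12-day exposure of rat cortical cultures, starting at plating, on MEA plates. Endpoint: electrodes participating in network-spike peaks, AUC across DIV 5–12, DMSO as negative control.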
For the compound `O=C1CCC(N2C(=O)c3ccccc3C2=O)C(=O)N1` (stereo not drawn), the outcome was inactive.
With `CCC(C)(C)C(=O)O[C@H]1C[C@@H](C)C=C2C=C[C@H](C)[C@H](CC[C@@H]3C[C@@H](O)CC(=O)O3)[C@H]21`, the AC50 was 0.688 µM (active).
Consider `NC(=O)NO`, for which the outcome was inactive.
`COc1ccc(-n2nc(C(F)F)cc2-c2ccc(S(C)=O)cc2)cc1` (stereo not drawn): the AC50 is 1.98 µM (active).
Consider `CNCc1ccc(NC(=O)c2c[nH]c3c2C(=O)CCC3)cc1`, for which the AC50 is 2.03 µM (active).
Take `Nc1nc2ncc(CNc3ccc(C(=O)N[C@@H](CCC(=O)O)C(=O)O)cc3)nc2c(=O)[nH]1`: the outcome was inactive.
Same read-out and setting: the entry for `CC[C@H]1OC(=O)[C@H](C)[C@@H](O[C@H]2C[C@@](C)(OC)[C@@H](O)[C@H](C)O2)[C@H](C)[C@@H](O[C@@H]2O[C@H](C)C[C@H](N(C)C)[C@H]2O)[C@](C)(O)C[C@@H](C)C(=O)[C@H](C)[C@@H](O)[C@]1(C)O` is “inactive”.
For the compound `CC[C@H](C)C(=O)O[C@H]1C[C@@H](C)C=C2C=C[C@H](C)[C@H](CC[C@@H]3C[C@@H](O)CC(=O)O3)[C@H]21`, the AC50 was 1.56 µM (active).
Still for that read-out and setting: the figure for `O=P(OC(CCl)CCl)(OC(CCl)CCl)OC(CCl)CCl` is 2.98 µM (active).
Take `Cn1c(=O)c2c(ncn2C)n(C)c1=O`: the compound was classed as inactive.

The subject of the next assay is DIO2 (gene 1734). In words: CCTE_GLTED_hDIO2: CCTE's human Deiodinase 2 (DIO2) Inhibition Assay, Great Lakes Toxicology and Ecology Division (GLTED) Lab (AID 2284050; active means hit-call score of the fitted dose curve at least 0.9, where 1 is the maximum). The procedure, abridged:
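Cell-free human DIO2 incubated 3 h with chemical; liberated iodide quantified by Sandell-Kolthoff absorbance. Triplicate plates; loss of signal fitted vs DMSO.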
For `CCC(C)(C)C(=O)O[C@H]1C[C@@H](C)C=C2C=C[C@H](C)[C@H](CC[C@@H]3C[C@@H](O)CC(=O)O3)[C@H]21`, the half-maximal activity concentration (AC50) is 64.5 µM (active).
Still for that read-out and setting: the figure for `Clc1nc(Cl)c(Cl)c(Cl)c1Cl` is 14.8 µM (active).
For the compound `COc1cccc(-c2ccc(/C=C\CN3CCCCCC3)cc2Cl)c1`, the half-maximal activity concentration (AC50) is 77.7 µM (active).
The same measure, in the same setting: then `CC[C@H](C)C(=O)O[C@H]1C[C@@H](C)C=C2C=C[C@H](C)[C@H](CC[C@@H]3C[C@@H](O)CC(=O)O3)[C@H]21`, with 82.5 µM (active); and `CCOc1cccc(-n2cc(C(=O)N3CCN(c4cc(C(=O)O)c5ccccc5c4)CC3)nc2-c2ccc(C)cc2)c1`, with 100 µM (active); and `O=C(OC[C@H]1O[C@@H](OC(=O)c2cc(O)c(O)c(OC(=O)c3cc(O)c(O)c(O)c3)c2)[C@H](OC(=O)c2cc(O)c(O)c(OC(=O)c3cc(O)c(O)c(O)c3)c2)[C@@H](OC(=O)c2cc(O)c(O)c(OC(=O)c3cc(O)c(O)c(O)c3)c2)[C@@H]1OC(=O)c1cc(O)c(O)c(OC(=O)c2cc(O)c(O)c(O)c2)c1)c1cc(O)c(O)c(OC(=O)c2cc(O)c(O)c(O)c2)c1`, with 22.4 µM (active).
The same measure, in the same setting: the figure for `CCOC(=O)c1ccc(C2CCC(NC[C@H](O)COc3ccc(O)c(NS(C)(=O)=O)c3)CC2)cc1` (stereo partly drawn) is 105 µM (active); for `CC(C)=CCCC(C)=CC=O` it is 100 µM (active).

System in a further assay: not listed separately
In words: CCTE_Shafer_MEA_dev_spike_duration_mean: CCTE's Neural Network Formation Assay for Mean Spike Duration, Shafer Lab (AID 2284051).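 Further: mean network spike duration pooled as area under curve over DIV 5 to 12 recordings.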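 On AC50: potency for a decrease in mean network spike duration versus DMSO.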 Put shortly: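 Rat cortical primary cultures, 48-well MEA (16 electrodes/well); compound from plating, renewed DIV 5, 9. Network spike duration (AxIS adaptive detector) recorded DIV 5/7/9/12, combined as trapezoidal AUC; loss direction vs DMSO.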
Regarding `O=C1CCC(N2C(=O)c3ccccc3C2=O)C(=O)N1` (stereo not drawn), the call was inactive.
Take `CCC(C)(C)C(=O)O[C@H]1C[C@@H](C)C=C2C=C[C@H](C)[C@H](CC[C@@H]3C[C@@H](O)CC(=O)O3)[C@H]21`: the AC50 was 1.03 µM (active).
Turning to `NC(=O)NO`, the call was inactive.
For the compound `COc1ccc(-n2nc(C(F)F)cc2-c2ccc(S(C)=O)cc2)cc1` (stereo not drawn), the AC50 was 1.98 µM (active).
With `CNCc1ccc(NC(=O)c2c[nH]c3c2C(=O)CCC3)cc1`, the AC50 was 0.666 µM (active).
With `Nc1nc2ncc(CNc3ccc(C(=O)N[C@@H](CCC(=O)O)C(=O)O)cc3)nc2c(=O)[nH]1`, the compound was called inactive.
Regarding `CC[C@H]1OC(=O)[C@H](C)[C@@H](O[C@H]2C[C@@](C)(OC)[C@@H](O)[C@H](C)O2)[C@H](C)[C@@H](O[C@@H]2O[C@H](C)C[C@H](N(C)C)[C@H]2O)[C@](C)(O)C[C@@H](C)C(=O)[C@H](C)[C@@H](O)[C@]1(C)O`, the compound was classed as inactive.
Consider `CC[C@H](C)C(=O)O[C@H]1C[C@@H](C)C=C2C=C[C@H](C)[C@H](CC[C@@H]3C[C@@H](O)CC(=O)O3)[C@H]21`, for which the AC50 was 2.55 µM (active).
Take `O=P(OC(CCl)CCl)(OC(CCl)CCl)OC(CCl)CCl`: the outcome was inactive.
Same read-out and setting: the entry for `Cn1c(=O)c2c(ncn2C)n(C)c1=O` is “inactive”.
